The values below come from PubChem BioAssay (Tox21).

Test [1] can be described thus: qHTS assay to identify small molecule antagonists of the thyroid receptor (TR) signaling pathway (AID 743065). Note: nearly all actives have a fitted effect of over 55% in size. In outline: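 GH3.TRE-Luc rat pituitary cells (two TREs driving luciferase) were dosed with compound, then stimulated with 1 nM T3 (final) for 23.5 h at 37 C. ONE-Glo luminescence was the read-out, with CellTiter-Fluor fluorescence as the cytotoxicity counter-screen.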

The subject of test [2] is thyroid hormone receptor (rat, GH3 cells). Kind of test: qHTS assay to identify small molecule agonists of the thyroid receptor (TR) signaling pathway (AID 743066; calls by dose curve).
The target in test [3] is Estrogen receptor (Homo sapiens) (UniProt P03372). Kind of test: qHTS assay to identify small molecule antagonists of the estrogen receptor alpha (ER-alpha) signaling pathway (AID 743069; active = well fitted curve in the direction sought with a large enough effect in the signal ratio in the repeat runs, not every such curve was filed as active; the % refers to the signal ratio). In outline: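 Reporter cells (ER-alpha-bla, HEK293 background) are conditioned overnight in stripped-serum medium (2% charcoal-stripped FBS). Compound and 17beta-estradiol exposure runs 18 hr at 37C, 5% CO2.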

Test [4] is described as follows: qHTS assay to identify small molecule antagonists of the estrogen receptor alpha (ER-alpha) signaling pathway - cell viability counter screen (AID 743074; calls by dose curve;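 note: HEK293 cells carrying ER-alpha-UAS-bla reporter stimulated with 17beta-estradiol; nearly all actives have a fitted effect of over 45% in size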).
Test [5] has as its target Estrogen receptor (Homo sapiens) (UniProt P03372). As to the kind of experiment: qHTS assay to identify small molecule agonists of the estrogen receptor alpha (ER-alpha) signaling pathway (AID 743075; calls by dose curve;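 note: HEK293 GripTite cells with ER-alpha and UAS-driven beta-lactamase reporter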).
Test [6] has the same target. As to the kind of experiment: qHTS assay to identify small molecule agonists of the estrogen receptor alpha (ER-alpha) signaling pathway using the BG1 cell line (AID 743079). Note: nearly all actives have a fitted effect of over 20% in size. As to conditions: BG1Luc4E2 cells, ERE-luciferase agonist, 22 h.
The nature of test [7]: qHTS assay to identify small molecule antagonists of the estrogen receptor alpha (ER-alpha) signaling pathway using the BG1 cell line (AID 743080; calls by dose curve;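 note: BG1 cells stimulated with 17beta-estradiol alongside compound; nearly all actives have a fitted effect of over 25% in size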). In short, it runs like this: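 BG1Luc4E2, endogenous ER-alpha, 4xERE-luc; 5 d charcoal-stripped FBS, phenol red free; 24 h plating; cpd + 17beta-estradiol 21.5 h, 37 C/5% CO2; CellTiter-Fluor viability 30 min, then ONE-Glo luciferase 30 min RT.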

Test [8] is described as follows: qHTS assay to identify small molecule antagonists of the estrogen receptor alpha (ER-alpha) signaling pathway using the BG1 cell line - cell viability counter screen (AID 743081).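 Note: compound given together with 17beta-estradiol as the ER stimulus; nearly all actives have a fitted effect of over 45% in size.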
Test [9] concerns the target Aromatase (Homo sapiens) (UniProt P11511). Kind of test: qHTS assay to identify aromatase inhibitors (AID 743083). Note: nearly all actives have a fitted effect of over 55% in size.
The nature of test [10]: qHTS assay to identify aromatase inhibitors - cell viability counter screen (AID 743084).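 Note: cells stimulated with testosterone during compound exposure; nearly all actives have a fitted effect of over 55% in size.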
Test [11] has as its target Aryl hydrocarbon receptor (Homo sapiens) (UniProt P35869). Kind of test: qHTS assay to identify small molecule that activate the aryl hydrocarbon receptor (AhR) signaling pathway (AID 743085).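 For activation: HG2L7.5c1 human HepG2 liver cells with stably integrated DRE-driven firefly reporter.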 Note: nearly all actives have a fitted effect of over 15% in size. Note: potency is the fitted concentration of half-maximal effect. In outline:
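Luminescence (ONE-Glo) from a dioxin-responsive-element luciferase reporter in HG2L7.5c1 HepG2 cells after 24 hr compound exposure at 37C; viability measured by CellTiter-Fluor fluorescence beforehand.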

A short description of test [12]: qHTS assay to identify small molecule that activate the aryl hydrocarbon receptor (AhR) signaling pathway - cell viability counter screen (AID 743086).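 Note: HepG2 liver cells carrying the AhR DRE luciferase reporter; nearly all actives have a fitted effect of over 45% in size.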 In short, it runs like this:
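HepG2-AhR-luc (HG2L7.5c1) cells, 4000/well, treated 24 h at 37 C with compound; viability measured as CellTiter-Fluor fluorescence after 30 min in the same wells as the luciferase read.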

Test [13] concerns the target Peroxisome proliferator-activated receptor gamma (Homo sapiens) (UniProt P37231). As to the kind of experiment: qHTS assay to identify small molecule agonists of the peroxisome proliferator-activated receptor gamma (PPARg) signaling pathway (AID 743094; active = well fitted activation curve with a large enough effect in the signal ratio in the repeat runs, not every such curve was filed as active; the % refers to the signal ratio). In outline:
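Compounds dissolved in DMSO were added to PPARg UAS-bla HEK293H cells for 17 h at 37C, and reporter expression was quantified by fluorescence intensity after 1 h with LiveBLAzer B/G FRET substrate.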

For test [14] the target is unchanged. Kind of test: qHTS assay to identify small molecule antagonists of the peroxisome proliferator-activated receptor gamma (PPARg) signaling pathway (AID 743191; calls by dose curve; note: nearly all actives have a fitted effect of over 30% in size). In short, it runs like this:
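GeneBLAzer PPARg UAS-bla HEK293H cells, 5 h post-plating, exposed to compounds 17 h at 37C. LiveBLAzer B/G FRET substrate added for 1 h at room temperature; beta-lactamase reporter read by fluorescence intensity.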

A short description of test [15]: qHTS assay to identify small molecule antagonists of the peroxisome proliferator-activated receptor gamma (PPARg) signaling pathway - cell viability counter screen (AID 743194). Note: nearly all actives have a fitted effect of over 55% in size. The conditions noted are these: Potency: co-treated with 50 nM rosiglitazone. In short, it runs like this:
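Cytotoxicity counter screen in PPARg-bla HEK293H cells, same wells as reporter assay. Compounds plus 50 nM rosiglitazone (final) for 17 h at 37 C, then viability read by CellTiter-Glo luminescence.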

A short description of test [16]: qHTS assay for small molecule agonists of the antioxidant response element (ARE) signaling pathway (AID 743202; active = well fitted activation curve with a large enough effect in the signal ratio in the repeat runs, not every such curve was filed as active; the % refers to the signal ratio). In short, it runs like this: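 Agonist mode reporter screen: HepG2 cells with ARE-controlled beta-lactamase are incubated with test compounds for 16 h at 37 C, and beta-lactamase activity is measured as fluorescence of cleaved B/G FRET substrate.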
A short description of test [17]: qHTS assay for small molecule agonists of the antioxidant response element (ARE) signaling pathway - cell viability counter screen (AID 743203; calls by dose curve; note: nearly all actives have a fitted effect of over 55% in size). In short, it runs like this: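 Following 16 hrs of compound treatment at 37C, HepG2 cells with an ARE-controlled beta-lactamase gene were lysed with CellTiter-Glo. Luminescence was read after 30 min at room temperature.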

Test [18] can be described thus: qHTS assay for small molecule activators of the heat shock response signaling pathway - cell viability counter screen (AID 743209). Note: nearly all actives have a fitted effect of over 50% in size. In outline:
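Readout: CellTiter-Glo luminescence, 30 min at room temperature. System: HSE-bla HeLa cells, 1500/well, plated overnight. Treatment: compounds in DMSO, 5 h at 37 C.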

The nature of test [19]: qHTS assay to identify small molecule agonists of the peroxisome proliferator-activated receptor delta (PPARd) signaling pathway - cell viability counter screen (AID 743211). Note: nearly all actives have a fitted effect of over 55% in size. In short, it runs like this:
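Viability was measured as CellTiter-Glo luminescence (30 min, room temperature) in the same wells as the beta-lactamase readout. GeneBLAzer PPARd UAS-bla HEK293H cells received compound after 5 h plating and were incubated 17 h at 37 C.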

Test [20] can be described thus: qHTS assay for small molecule activators of the heat shock response signaling pathway (AID 743210; active = well fitted activation curve with a large enough effect in the signal ratio in the repeat runs, with a control signal flat, not every such curve was filed as active; the % refers to the signal ratio;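 note: HeLa cells with beta-lactamase reporter driven by heat shock elements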). In outline:
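Quantitative high-throughput format using an engineered HeLa line in which heat shock response elements drive beta-lactamase; after 5 h with compound, cells received a B/G FRET substrate and fluorescence was read.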

Where “and” joins values, the source holds several entries; their conditions need not be identical. Equal values may be shown once. Records with an inconclusive call do not appear. Unmarked numbers belong to inactive results. Calls of active or inactive are those of the source. Unless noted, calls come from the whole dose curve; as a rule, active = well fitted curve in the direction sought with a large enough effect in the repeat runs; inconclusive = weak or mixed curves; inactive = no such curve, though single readings can be large; an effect the other way counts as inactive or inconclusive.
% is set by controls: 0 for no effect and ±100 for the full control effect.

Sequence of Estrogen receptor (Homo sapiens) (P03372 whole entry, looked up): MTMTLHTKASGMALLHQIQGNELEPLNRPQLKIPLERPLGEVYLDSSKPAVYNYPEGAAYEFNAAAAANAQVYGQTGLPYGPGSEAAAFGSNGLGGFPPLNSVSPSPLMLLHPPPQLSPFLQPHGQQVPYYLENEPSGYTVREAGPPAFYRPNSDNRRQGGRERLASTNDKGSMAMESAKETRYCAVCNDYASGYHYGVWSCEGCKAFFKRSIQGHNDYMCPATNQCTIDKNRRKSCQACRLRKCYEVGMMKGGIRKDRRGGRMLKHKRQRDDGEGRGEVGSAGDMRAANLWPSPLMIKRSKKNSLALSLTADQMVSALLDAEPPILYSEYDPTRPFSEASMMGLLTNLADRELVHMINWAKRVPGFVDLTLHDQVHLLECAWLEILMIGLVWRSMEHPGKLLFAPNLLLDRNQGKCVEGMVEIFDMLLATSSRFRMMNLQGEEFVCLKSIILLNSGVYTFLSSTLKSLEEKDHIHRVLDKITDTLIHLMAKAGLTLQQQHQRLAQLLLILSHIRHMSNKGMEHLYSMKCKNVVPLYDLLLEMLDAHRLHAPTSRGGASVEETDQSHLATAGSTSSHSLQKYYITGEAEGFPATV
Sequence of Aryl hydrocarbon receptor (Homo sapiens) (P35869 whole entry, looked up): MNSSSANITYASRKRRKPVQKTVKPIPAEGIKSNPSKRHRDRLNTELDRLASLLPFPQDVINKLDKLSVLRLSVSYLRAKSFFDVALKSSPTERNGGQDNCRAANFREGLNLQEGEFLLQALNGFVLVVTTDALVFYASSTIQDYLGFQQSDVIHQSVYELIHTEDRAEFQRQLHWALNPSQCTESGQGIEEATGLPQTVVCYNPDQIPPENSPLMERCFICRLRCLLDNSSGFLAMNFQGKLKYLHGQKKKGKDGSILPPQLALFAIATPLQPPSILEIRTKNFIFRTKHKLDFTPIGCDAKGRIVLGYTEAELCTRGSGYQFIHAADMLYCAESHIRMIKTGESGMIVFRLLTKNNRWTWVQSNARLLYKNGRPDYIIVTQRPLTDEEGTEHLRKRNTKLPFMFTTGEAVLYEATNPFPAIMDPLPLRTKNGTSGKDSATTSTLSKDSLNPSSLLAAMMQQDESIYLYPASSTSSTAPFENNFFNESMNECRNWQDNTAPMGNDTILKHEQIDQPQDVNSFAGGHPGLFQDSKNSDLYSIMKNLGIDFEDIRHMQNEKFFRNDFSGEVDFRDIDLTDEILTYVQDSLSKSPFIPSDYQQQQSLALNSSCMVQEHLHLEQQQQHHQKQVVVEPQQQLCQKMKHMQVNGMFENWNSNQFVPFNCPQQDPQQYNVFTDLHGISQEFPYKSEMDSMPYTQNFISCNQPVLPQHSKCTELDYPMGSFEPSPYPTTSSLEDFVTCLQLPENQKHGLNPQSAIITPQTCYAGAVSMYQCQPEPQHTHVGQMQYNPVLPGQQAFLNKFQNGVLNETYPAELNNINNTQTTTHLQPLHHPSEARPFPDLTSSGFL
Sequence of Peroxisome proliferator-activated receptor gamma (Homo sapiens) (P37231 whole entry, looked up): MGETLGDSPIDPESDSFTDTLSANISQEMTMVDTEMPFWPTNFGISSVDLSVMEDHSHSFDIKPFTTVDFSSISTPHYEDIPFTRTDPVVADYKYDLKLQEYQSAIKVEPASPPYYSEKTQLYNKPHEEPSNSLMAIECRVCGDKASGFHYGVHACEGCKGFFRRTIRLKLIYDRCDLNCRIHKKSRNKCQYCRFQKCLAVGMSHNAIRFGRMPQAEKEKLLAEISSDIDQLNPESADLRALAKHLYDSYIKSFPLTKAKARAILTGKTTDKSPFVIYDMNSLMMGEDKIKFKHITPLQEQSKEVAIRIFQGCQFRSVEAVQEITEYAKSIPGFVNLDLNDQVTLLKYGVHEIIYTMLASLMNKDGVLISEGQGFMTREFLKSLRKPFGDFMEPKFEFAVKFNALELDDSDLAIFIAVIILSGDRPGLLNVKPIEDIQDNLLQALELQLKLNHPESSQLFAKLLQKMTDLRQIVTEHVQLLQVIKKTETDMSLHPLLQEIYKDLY
Sequence of Aromatase (Homo sapiens) (P11511 whole entry, looked up): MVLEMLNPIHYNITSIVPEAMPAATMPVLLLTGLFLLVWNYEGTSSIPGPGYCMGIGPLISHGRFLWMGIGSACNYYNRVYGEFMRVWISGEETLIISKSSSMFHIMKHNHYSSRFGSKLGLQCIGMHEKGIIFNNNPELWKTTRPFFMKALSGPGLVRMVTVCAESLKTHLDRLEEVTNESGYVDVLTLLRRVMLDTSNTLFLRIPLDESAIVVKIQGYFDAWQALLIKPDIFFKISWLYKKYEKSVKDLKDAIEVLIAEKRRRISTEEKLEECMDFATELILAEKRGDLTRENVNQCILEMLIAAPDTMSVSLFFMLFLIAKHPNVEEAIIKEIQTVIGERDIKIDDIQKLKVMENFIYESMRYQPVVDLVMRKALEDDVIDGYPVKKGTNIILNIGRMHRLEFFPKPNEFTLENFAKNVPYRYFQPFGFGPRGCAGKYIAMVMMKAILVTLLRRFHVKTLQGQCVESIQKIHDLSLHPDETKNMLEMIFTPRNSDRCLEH

Take `[O]=[Cd]`: the Potency entry in test [1], in test [2], in [3], in test [5], in test [7] and in test [8] was “inactive” in each case. Further, the Potency result in test [9], in [10], in [11], in [14], in [15] and in test [16] was “inactive” throughout. Also, the Potency entry in test [17], in [18] and in [19] was “inactive” throughout. The compound was called inactive in [4], in test [12] and in test [13]. The activation in test [6] (at 70.3 µM (top of the series)) is -13.8% and 18.3%.

For `OCCSCSCCO`, the Potency result in [1], in test [2], in test [3], in test [5], in test [7] and in test [8] was “inactive” throughout. Also, the Potency result in [9], in test [10], in test [11], in test [14], in test [15] and in test [16] was “inactive” throughout. For the same compound, the Potency result in [17], in [18] and in test [19] was “inactive” in each case. Further, the call in test [4], in [12] and in test [13] was inactive. The activation in test [6] (at 70.3 µM (top of the series)) was -2.71%.

`O=[N+]([O-])c1cccc2cccnc12`: the Potency result in [1], in [2], in test [3], in [5], in test [7] and in test [8] was “inactive” throughout. Moreover, the Potency result in [9], in test [10], in test [14], in test [17], in test [18] and in [19] was “inactive” throughout. Further, the outcome in test [4], in [12], in [13] and in test [20] was inactive. Also, the activation in [6] (at 95 µM (top of the series)) is -10.4%. In addition, the Potency in test [11] is 35.3 µM (active).

On to `CS(=O)(=O)c1cc(C(F)(F)F)ccc1C(=O)c1cnoc1C1CC1`, for which the Potency entry in test [1], in test [2], in test [3], in test [5], in [7] and in [8] was “inactive” throughout. Also, the Potency entry in [9], in [10], in test [11], in test [15], in test [16] and in test [17] was “inactive” throughout. The Potency entry in test [18] and in test [19] was “inactive” in each case. Besides, the outcome in test [4], in [12], in test [13] and in test [20] was inactive. In addition, the activation in test [6] (at 70.3 µM (top of the series)) is 0.699%.

As to `C[C@@H]1CN(C2CCC(C#N)(c3ccc(F)cc3)CC2)CC[C@]1(C(=O)O)c1ccccc1` (some centres not stated), the Potency result in test [1], in [2], in [3], in test [5], in test [7] and in test [8] was “inactive” throughout. For the same compound, the Potency entry in [9], in test [10], in test [11], in test [14], in test [15] and in test [16] was “inactive” throughout. Besides, the Potency entry in test [17] and in test [19] was “inactive” in each case. Besides, the compound was called inactive in test [4], in [12], in test [13] and in [20]. For the same compound, in test [6] (at 32.5 µM (top of the series)), the activation is -0.22%.

As for `C=CC1CC=CCC1` (configuration not stated), the Potency result in test [1], in test [2], in test [3], in test [5], in test [7] and in test [8] was “inactive” each time. Moreover, the Potency result in [9], in test [10], in test [11], in test [14], in test [15] and in [16] was “inactive” in each case. Also, the Potency result in test [17] and in test [19] was “inactive” in each case. In addition, the compound was classed as inactive in [4], in test [12], in test [13] and in test [20]. In test [6] (at 70.3 µM (top of the series)), the activation was 11%.

In the case of `COc1cc(OC)nc(NC(=O)NS(=O)(=O)c2ncccc2C(=O)N(C)C)n1`, the Potency entry in [1], in test [2], in test [3], in test [5], in test [7] and in test [8] was “inactive” each time. Further, the Potency entry in [9], in test [10], in test [11], in test [14], in test [15] and in [16] was “inactive” each time. The Potency entry in test [17], in test [18] and in test [19] was “inactive” throughout. Besides, the compound was classed as inactive in test [4], in test [12], in [13] and in [20]. Moreover, the activation in test [6] (at 70.3 µM (top of the series)) is 9.83%.

`ClC(Cl)(Cl)C(Cl)(Cl)Cl`: the Potency result in test [1], in test [2], in test [3], in [5], in [7] and in [8] was “inactive” in each case. In addition, the Potency result in test [9], in test [10], in test [11], in test [14], in test [15] and in [16] was “inactive” in each case. Besides, the Potency entry in [17] and in test [19] was “inactive” each time. The call in test [4], in test [12], in [13] and in [20] was inactive. Moreover, the activation in [6] (at 95 µM (top of the series)) was -4.65%.
